Eight compounds from PubChem BioAssay (NCATS) can be followed below.

The nature of assay [1]: Cell Viability - LYMP2-005 (AID 967; active = well fitted cell-killing curve with a large enough effect; inconclusive = small, poorly fitted or top-dose-only effect, or effect the other way; inactive = no such curve, though single readings can be large or run the other way; also: potency is read from the fitted curve at half-maximal effect). The procedure, abridged: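 LYMP2-005 human lymphoblastoid cells (2500/well) were treated with compounds for 24 h at 37 C. Intracellular ATP was then measured by CellTiter-Glo luminescence after 30 min at room temperature. AC50 values came from Hill-equation fits of qHTS concentration-response data.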
Assay [2] deals with Estrogen receptor (Homo sapiens) (UniProt P03372). The experiment in a line: qHTS assay for small molecule antagonists of estrogen receptor alpha signaling (AID 588513; active = well fitted curve in the direction sought with a large enough effect in the signal ratio, with a control signal flat, not every such curve was filed as active; inconclusive = small, poorly fitted or top-dose-only effect, or effect the other way, or a change in a side signal; inactive = no such curve, though single readings can be large or run the other way; the % refers to the signal ratio; also: potency is read from the fitted curve at half-maximal effect). The procedure, abridged: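 Antagonist mode: inhibition of 0.5 nM 17-beta-estradiol-driven beta-lactamase reporter in HEK 293 ER-alpha-UAS-bla cells, 18 h at 37C, CCF4 readout after 2 h at RT. Normalised to estradiol and DMSO; titration fitted to Hill.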
Sequence of Estrogen receptor (Homo sapiens) (P03372 whole entry, looked up): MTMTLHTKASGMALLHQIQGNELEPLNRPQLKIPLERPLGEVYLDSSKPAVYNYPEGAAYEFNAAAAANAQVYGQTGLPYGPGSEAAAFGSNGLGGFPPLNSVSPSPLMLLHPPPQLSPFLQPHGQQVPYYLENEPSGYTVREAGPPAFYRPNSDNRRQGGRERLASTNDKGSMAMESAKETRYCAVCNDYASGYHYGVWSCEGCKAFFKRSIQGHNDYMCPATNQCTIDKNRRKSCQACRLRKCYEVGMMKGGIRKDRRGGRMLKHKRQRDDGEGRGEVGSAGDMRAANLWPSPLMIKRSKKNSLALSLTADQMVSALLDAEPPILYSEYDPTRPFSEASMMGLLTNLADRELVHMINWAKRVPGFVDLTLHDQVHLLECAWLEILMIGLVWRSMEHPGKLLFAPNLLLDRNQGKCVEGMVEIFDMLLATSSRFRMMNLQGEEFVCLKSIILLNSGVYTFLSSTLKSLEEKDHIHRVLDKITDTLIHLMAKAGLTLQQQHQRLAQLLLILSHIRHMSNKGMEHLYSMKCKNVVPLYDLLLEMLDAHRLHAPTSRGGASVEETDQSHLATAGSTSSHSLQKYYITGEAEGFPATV
For orientation: qHTS replaces the single test concentration by a dilution series.

Assay [3] deals with Glucocorticoid receptor (Homo sapiens) (UniProt P04150). The experiment in a line: qHTS assay for small molecule agonists of glucocorticoid receptor signaling (AID 588532; active = well fitted curve in the direction sought with a large enough effect in the signal ratio, with a control signal flat; inconclusive = small, poorly fitted or top-dose-only effect, or a change in a side signal; inactive = no such curve, though single readings can be large or run the other way; the % refers to the signal ratio;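 also: 100% = dexamethasone at 0.1 µM and 0% = DMSO only wells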). As to conditions: HeLa MMTV-bla, beta-lactamase ratio, agonist, 18 h; stronger effect = higher value; percent of dexamethasone control, DMSO zero. A digest of the protocol:
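Agonist-mode qHTS: GRE-driven beta-lactamase in HeLa cells exposed 18 h to titrated compounds (up to 92 uM), then CCF4 ratio read after 2 h at RT; Hill-fitted EC50, efficacy relative to 0.1 uM dexamethasone.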

For assay [4] the target is unchanged. The experiment in a line: qHTS assay for small molecule antagonists of glucocorticoid receptor signaling (AID 588533; active = well fitted inhibition curve with a large enough effect in the signal ratio, with a control signal flat, not every such curve was filed as active; inconclusive = small, poorly fitted or top-dose-only effect, or effect the other way, or a change in a side signal; the % refers to the signal ratio;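 also: cells stimulated with 2 nM dexamethasone as agonist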; also: potency is read from the fitted curve at half-maximal effect). A digest of the protocol:
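Antagonist-mode qHTS: compound titrations added to GRE-bla HeLa cells, then dexamethasone 2 nM final; 18 h, 37 C. CCF4 FRET fluorescence normalized to dexamethasone and DMSO; IC50 from Hill fit.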

Assay [5] in a line: qHTS assay for small molecule antagonists of retinoid X receptor alpha signaling (AID 588546; active = well fitted inhibition curve with a large enough effect in the signal ratio, with a control signal flat, not every such curve was filed as active; inconclusive = small, poorly fitted or top-dose-only effect, or effect the other way, or a change in a side signal; inactive = no such curve, though single readings can be large or run the other way; the % refers to the signal ratio; also: potency is read from the fitted curve at half-maximal effect;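 as to max response: cells stimulated with 9-cis-retinoic acid as agonist; % is scaled to controls: 0 for no effect and ±100 for the full control effect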). As to conditions: HEK293T RXRa-UAS-bla, beta-lactamase ratio, antagonist mode; measured here: W530 green channel, cytotoxicity proxy. A digest of the protocol:
(§1)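 Beta-lactamase reporter inhibition, read as CCF4 fluorescence ratio (ex 405, em 460/530 nm) after 2 h at RT. HEK293T UAS-bla cells, 2500/well, were stimulated with 9-cis-RA at 500 or 100 nM final alongside test compound for 18 h at 37 C.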

Assay [6] addresses Retinoic acid receptor RXR-alpha (Homo sapiens) (UniProt P19793). Described as above. The settings on record: HEK293T RXRa-UAS-bla, beta-lactamase ratio, antagonist mode. A digest of the protocol: as §1
Assay [7] can be described thus: MultiTox-Fluor Cytotoxicity Assay - LYMP1-002 - Dead Cells (AID 960; active = well fitted cell-killing curve with a large enough effect; inconclusive = small, poorly fitted or top-dose-only effect, or effect the other way; inactive = no such curve, though single readings can be large or run the other way; also: nearly all actives have a fitted effect of over 60% in size; also: potency is read from the fitted curve at half-maximal effect). The procedure, abridged: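 Human lymphoblastoid cells (LYMP1-002), 2500/well in complete medium, were exposed to compounds for 16 hr at 37 C. Dead-cell protease activity was read as bis-AAF-R110 fluorescence (Ex/Em 485/520), normalized to DMSO and 15 uM tetraoctylammonium bromide; AC50 from Hill fits.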

The target of assay [8] is Estrogen receptor (Homo sapiens) (UniProt P03372). Briefly: qHTS assay for small molecule agonists of estrogen receptor alpha signaling (AID 588514).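 Also: 0% = vehicle only and 100% = reference agonist; nearly all actives have a fitted effect of over 70% in size.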 The procedure, abridged:
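ER-alpha-UAS-bla GripTite HEK 293 cells in medium with 2% charcoal/dextran-treated FBS were treated with compound titrations at 37 C for 18 hrs; beta-lactamase reporter read by CCF4 fluorescence after 2 hrs at RT.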

Assay [9] deals with Bile acid receptor (Homo sapiens) (UniProt Q96RI1). Briefly: qHTS assay for small molecule antagonists of farnesoid X receptor signaling (AID 588526). Also: potency is read from the fitted curve at half-maximal effect. The procedure, abridged: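 Beta-lactamase reporter antagonist mode: HEK293T FXR-UAS-bla cells, titrated compound, CDCA stimulation, 16 h 37 C, CCF4 dye 2 h RT. Data normalized to CDCA 50 uM and DMSO; Hill-fit IC50.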
Sequence of Bile acid receptor (Homo sapiens) (Q96RI1 whole entry, looked up): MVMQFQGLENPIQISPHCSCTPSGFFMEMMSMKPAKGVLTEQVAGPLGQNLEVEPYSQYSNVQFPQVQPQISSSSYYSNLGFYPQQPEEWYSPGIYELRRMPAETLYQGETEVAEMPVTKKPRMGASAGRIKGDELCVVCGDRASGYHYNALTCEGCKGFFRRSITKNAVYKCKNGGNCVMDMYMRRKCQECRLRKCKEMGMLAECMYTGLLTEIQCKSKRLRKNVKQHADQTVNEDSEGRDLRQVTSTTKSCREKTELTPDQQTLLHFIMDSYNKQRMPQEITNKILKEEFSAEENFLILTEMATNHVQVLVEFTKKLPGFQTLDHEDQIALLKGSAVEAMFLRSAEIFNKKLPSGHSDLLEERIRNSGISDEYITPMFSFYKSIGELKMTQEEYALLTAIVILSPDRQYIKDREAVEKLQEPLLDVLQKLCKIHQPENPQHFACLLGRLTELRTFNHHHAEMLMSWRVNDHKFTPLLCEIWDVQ
Assay [10] can be described thus: qHTS assay for small molecule disruptors of the mitochondrial membrane potential - 1 hr assay (AID 651754). Also: nearly all actives have a fitted effect of over 35% in size. Also: potency is read from the fitted curve at half-maximal effect. The procedure, abridged: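 HepG2 cells, attached overnight at 37C, were exposed to compound or DMSO vehicle for 1 hr at 37C, 5% CO2, then stained with Mito-MPS dye for 30 min. Red aggregate versus green monomer fluorescence reports membrane potential.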
For assay [11], the target named is Tumor necrosis factor (Homo sapiens) (UniProt P01375). Briefly: qHTS assay to identify small molecules that stimulate Tumor Necrosis Factor-alpha (TNF-alpha) secretion (AID 651757; active = well fitted curve in the direction sought with a large enough effect in the signal ratio; inconclusive = small, poorly fitted or top-dose-only effect, or a change in a side signal; inactive = no such curve, though single readings can be large or run the other way; the % refers to the signal ratio; also: 0% is about no effect). The procedure, abridged:
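THP-1 cells were exposed to compounds for 17 hrs at 37 C, after which secreted TNF-alpha was measured by homogeneous HTRF (TR-FRET) using cryptate- and XL665-labeled anti-TNF-alpha antibodies, read after 3 hr at room temperature.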

Assay [12] in a line: qHTS assay for small molecule antagonists of peroxisome proliferator-activated receptor delta signaling (AID 588535; active = well fitted inhibition curve with a large enough effect in the signal ratio, with a control signal flat, not every such curve was filed as active; inconclusive = small, poorly fitted or top-dose-only effect, or effect the other way, or a change in a side signal; inactive = no such curve, though single readings can be large or run the other way; the % refers to the signal ratio;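 as to max response: cells co-treated with a PPAR-delta agonist as stimulator during compound exposure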). As to conditions: HEK293T PPARd-UAS-bla, beta-lactamase FRET ratio, 18 h; 460 nm channel. A digest of the protocol:
(§2)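 Cell-based beta-lactamase assay in antagonist mode: 4000 HEK293T PPAR-delta-UAS-bla cells per well, 5 hr preincubation then 18 hr compound incubation at 37 C. IC50 obtained by Hill equation fitting.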

Assay [13] addresses Peroxisome proliferator-activated receptor delta (Homo sapiens) (UniProt Q03181). The description is as above. The procedure, abridged:
as §2

Assay [14] concerns the target Peroxisome proliferator-activated receptor gamma (Homo sapiens) (UniProt P37231). Briefly: qHTS assay for small molecule agonists of peroxisome proliferator-activated receptor gamma signaling (AID 588536; active = well fitted curve in the direction sought with a large enough effect in the signal ratio, with a control signal flat, not every such curve was filed as active; inconclusive = small, poorly fitted or top-dose-only effect, or effect the other way, or a change in a side signal; inactive = no such curve, though single readings can be large or run the other way; the % refers to the signal ratio;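 also: 0% = DMSO basal wells and 100% = rosiglitazone at 2 µM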). A digest of the protocol:
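GeneBLAzer PPAR-gamma-UAS-bla HEK293 cells in 1% charcoal/dextran-treated FBS medium were treated 16 h at 37 C with compounds. Beta-lactamase activity was read by CCF4 ratio (460/530 nm). Response was normalized to 2 uM rosiglitazone (100%) and DMSO, then Hill-fitted for EC50 and efficacy.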

The nature of assay [15]: qHTS assay for small molecule agonists of retinoid X receptor alpha signaling (AID 588544).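 As to activation: 0% = DMSO basal wells and 100% = reference agonist.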 The settings on record: HEK293T RXRa-UAS-bla, beta-lactamase reporter, 18 h; 530 nm emission.
Assay [16] has as its target Retinoic acid receptor RXR-alpha (Homo sapiens) (UniProt P19793). The assay is described as above.
Assay [17] addresses Thyroid hormone receptor beta (Homo sapiens) (UniProt P10828). Briefly: qHTS assay for small molecule antagonists of thyroid hormone receptor beta signaling (AID 588547; active = well fitted inhibition curve with a large enough effect in the signal ratio, with a control signal flat, not every such curve was filed as active; inconclusive = small, poorly fitted or top-dose-only effect, or effect the other way, or a change in a side signal; the % refers to the signal ratio;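 also: cells stimulated with 0.4 nM T3 agonist during compound exposure; series mostly up to about 77 µM; % is scaled to controls: 0 for no effect and ±100 for the full control effect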). As to conditions: TR-UAS-bla HEK293, beta-lactamase ratio, antagonist mode, 18 h. The procedure, abridged: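 Inhibition of T3-driven (0.4nM final) beta-lactamase reporter activity was measured over 0.59 nM to 92 uM compound after 18 h at 37 C. The cells were GripTite HEK293 TR-UAS-bla in charcoal/dextran-stripped serum, with CCF4 ratio read-out and IC50 from Hill fits.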

Assay [18] concerns the target Nuclear receptor subfamily 1 group I member 2 (Rattus norvegicus) (UniProt Q9R1A7). Briefly: qHTS assay for small molecule activators of the rat pregnane X receptor (rPXR) signaling pathway (AID 651751; call rule not given here; also: 0% is about no effect). The settings on record: rPXR reporter cells, luciferase (One-Glo), 24 h.
Assay [19] in a line: qHTS assay for small molecule activators of the human pregnane X receptor (PXR) signaling pathway (AID 720659; call rule not given here; also: 0% is about no effect).
The nature of assay [20]: qHTS assay for small molecule activators of the p53 signaling pathway (AID 651743; active = well fitted activation curve with a large enough effect in the signal ratio, not every such curve was filed as active; inconclusive = small, poorly fitted or top-dose-only effect, or a change in a side signal; the % refers to the signal ratio; also: potency is read from the fitted curve at half-maximal effect; as to activation: series mostly up to about 92 µM; % of control where 0% means no effect). As to conditions: HCT-116 p53RE-bla, beta-lactamase FRET ratio, 16 h; activation: stronger effect = higher value. The procedure, abridged:
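Screen for p53 pathway agonists uses stably transfected p53RE-bla HCT-116 cells, 4,000 per well, treated 16 h at 37 C with compounds in DMSO.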

“And” between values parts separate entries of the source, which are not always exact repeats. Equal entries are not always repeated. The source made the active and inactive calls. Unless noted, calls follow the shape of the full dose curve.

Sequence of Tumor necrosis factor (Homo sapiens) (P01375 whole entry, looked up): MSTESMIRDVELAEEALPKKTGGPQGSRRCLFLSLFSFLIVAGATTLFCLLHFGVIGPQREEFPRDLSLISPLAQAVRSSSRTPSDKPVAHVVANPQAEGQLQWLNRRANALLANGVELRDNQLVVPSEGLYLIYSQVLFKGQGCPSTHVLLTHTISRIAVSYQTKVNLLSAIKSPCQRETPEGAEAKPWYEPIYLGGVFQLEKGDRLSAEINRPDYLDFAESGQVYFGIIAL
Sequence of Nuclear receptor subfamily 1 group I member 2 (Rattus norvegicus) (Q9R1A7 whole entry, looked up): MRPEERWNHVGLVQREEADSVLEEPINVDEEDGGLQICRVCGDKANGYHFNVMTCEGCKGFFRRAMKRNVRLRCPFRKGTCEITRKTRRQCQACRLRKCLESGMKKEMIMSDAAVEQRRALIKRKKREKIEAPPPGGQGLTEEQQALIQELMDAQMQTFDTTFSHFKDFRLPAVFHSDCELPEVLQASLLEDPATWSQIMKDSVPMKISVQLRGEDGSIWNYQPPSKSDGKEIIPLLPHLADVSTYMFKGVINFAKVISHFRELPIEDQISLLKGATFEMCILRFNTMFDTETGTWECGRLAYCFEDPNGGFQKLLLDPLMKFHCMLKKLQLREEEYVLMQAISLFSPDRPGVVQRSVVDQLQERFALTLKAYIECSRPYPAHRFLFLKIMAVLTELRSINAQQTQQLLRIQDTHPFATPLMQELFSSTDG
Sequence of Retinoic acid receptor RXR-alpha (Homo sapiens) (P19793 whole entry, looked up): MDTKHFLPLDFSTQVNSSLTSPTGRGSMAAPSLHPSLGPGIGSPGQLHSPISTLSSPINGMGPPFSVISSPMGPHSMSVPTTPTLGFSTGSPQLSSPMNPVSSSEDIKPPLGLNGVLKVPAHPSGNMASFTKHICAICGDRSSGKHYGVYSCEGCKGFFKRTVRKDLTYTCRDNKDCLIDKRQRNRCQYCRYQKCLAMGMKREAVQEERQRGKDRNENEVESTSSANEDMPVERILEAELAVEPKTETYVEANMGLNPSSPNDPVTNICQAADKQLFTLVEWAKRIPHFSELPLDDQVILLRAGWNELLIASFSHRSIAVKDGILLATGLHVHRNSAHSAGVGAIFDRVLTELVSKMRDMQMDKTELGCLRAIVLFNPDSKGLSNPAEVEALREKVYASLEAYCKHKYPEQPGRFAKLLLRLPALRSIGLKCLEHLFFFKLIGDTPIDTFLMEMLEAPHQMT
Sequence of Thyroid hormone receptor beta (Homo sapiens) (P10828 whole entry, looked up): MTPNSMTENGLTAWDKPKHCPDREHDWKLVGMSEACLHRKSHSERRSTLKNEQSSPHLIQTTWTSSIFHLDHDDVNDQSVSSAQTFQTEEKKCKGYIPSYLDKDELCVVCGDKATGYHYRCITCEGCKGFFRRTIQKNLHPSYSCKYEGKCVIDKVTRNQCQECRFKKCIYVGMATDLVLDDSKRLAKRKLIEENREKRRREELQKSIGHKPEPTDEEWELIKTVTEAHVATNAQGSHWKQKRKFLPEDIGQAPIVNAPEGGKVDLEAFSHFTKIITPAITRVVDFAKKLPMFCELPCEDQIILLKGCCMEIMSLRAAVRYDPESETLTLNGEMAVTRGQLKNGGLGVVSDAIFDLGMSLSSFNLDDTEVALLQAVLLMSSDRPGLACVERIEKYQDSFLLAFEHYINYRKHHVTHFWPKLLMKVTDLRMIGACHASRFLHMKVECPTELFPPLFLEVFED
Sequence of Glucocorticoid receptor (Homo sapiens) (P04150 whole entry, looked up): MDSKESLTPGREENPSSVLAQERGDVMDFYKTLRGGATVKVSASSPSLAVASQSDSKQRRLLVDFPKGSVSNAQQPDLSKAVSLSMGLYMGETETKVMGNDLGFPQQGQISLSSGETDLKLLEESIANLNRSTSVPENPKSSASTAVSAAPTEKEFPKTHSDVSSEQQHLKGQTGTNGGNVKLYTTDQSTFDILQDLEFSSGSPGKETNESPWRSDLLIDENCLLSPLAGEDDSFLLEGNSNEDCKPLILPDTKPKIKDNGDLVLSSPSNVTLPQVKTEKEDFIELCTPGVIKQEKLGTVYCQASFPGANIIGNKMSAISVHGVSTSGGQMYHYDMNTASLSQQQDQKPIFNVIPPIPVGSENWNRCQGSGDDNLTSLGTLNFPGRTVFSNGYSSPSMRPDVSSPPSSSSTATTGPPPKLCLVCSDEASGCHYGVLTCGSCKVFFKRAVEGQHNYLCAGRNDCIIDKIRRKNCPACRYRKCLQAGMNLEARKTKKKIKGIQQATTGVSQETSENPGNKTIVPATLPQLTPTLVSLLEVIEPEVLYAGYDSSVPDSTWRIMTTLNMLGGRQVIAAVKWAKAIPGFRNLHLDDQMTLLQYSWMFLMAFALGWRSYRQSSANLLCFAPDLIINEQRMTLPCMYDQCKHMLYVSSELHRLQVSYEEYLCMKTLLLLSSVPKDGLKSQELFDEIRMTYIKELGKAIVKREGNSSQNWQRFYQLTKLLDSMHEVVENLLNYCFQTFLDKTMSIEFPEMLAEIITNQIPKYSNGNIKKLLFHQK
Sequence of Peroxisome proliferator-activated receptor delta (Homo sapiens) (Q03181 whole entry, looked up): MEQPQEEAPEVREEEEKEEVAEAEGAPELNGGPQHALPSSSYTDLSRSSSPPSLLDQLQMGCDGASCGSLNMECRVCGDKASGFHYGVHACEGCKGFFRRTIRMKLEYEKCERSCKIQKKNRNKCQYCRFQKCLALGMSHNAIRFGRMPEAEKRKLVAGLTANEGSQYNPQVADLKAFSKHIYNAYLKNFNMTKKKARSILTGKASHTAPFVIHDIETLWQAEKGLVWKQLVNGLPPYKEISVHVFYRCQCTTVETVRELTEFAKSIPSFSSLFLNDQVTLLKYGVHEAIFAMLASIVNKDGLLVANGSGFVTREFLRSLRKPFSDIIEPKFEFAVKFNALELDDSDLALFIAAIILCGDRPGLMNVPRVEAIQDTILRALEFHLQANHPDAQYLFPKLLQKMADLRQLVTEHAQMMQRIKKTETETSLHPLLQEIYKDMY
Sequence of Peroxisome proliferator-activated receptor gamma (Homo sapiens) (P37231 whole entry, looked up): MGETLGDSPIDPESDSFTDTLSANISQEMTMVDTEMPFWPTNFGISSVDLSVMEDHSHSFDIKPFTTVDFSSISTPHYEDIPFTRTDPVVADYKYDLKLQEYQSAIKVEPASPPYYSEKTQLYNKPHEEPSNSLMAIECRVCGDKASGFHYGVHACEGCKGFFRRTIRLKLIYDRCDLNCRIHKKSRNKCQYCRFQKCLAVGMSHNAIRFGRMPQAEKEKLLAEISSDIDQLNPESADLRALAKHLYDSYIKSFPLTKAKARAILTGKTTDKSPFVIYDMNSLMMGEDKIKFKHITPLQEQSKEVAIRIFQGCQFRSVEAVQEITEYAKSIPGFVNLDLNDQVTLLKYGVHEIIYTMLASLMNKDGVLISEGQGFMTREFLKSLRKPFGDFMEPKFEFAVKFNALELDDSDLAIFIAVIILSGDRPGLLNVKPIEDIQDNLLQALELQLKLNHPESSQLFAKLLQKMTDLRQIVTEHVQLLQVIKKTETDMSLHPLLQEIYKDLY

Take `CCC(C)Nc1ccc(NC(C)CC)cc1` (stereo unspecified): the Potency in assay [1] was 6.31 µM (active); in assay [2], 6.31 µM [inconclusive] (active); in assay [4] it was 35.5 µM (active); in [6] it was 28.2 µM (active). Also, in assay [3], the activation was 1.29% (inactive) and -5.53% (inactive). Moreover, the max response in [5] is -40%.

Turning to `Cc1cc(O)c(C(C)(C)C)cc1Sc1cc(C(C)(C)C)c(O)cc1C`, the Potency is 31.6 µM (active) in assay [7], 12.6 µM [inconclusive] (active) in assay [2], 22.4 µM (active) in assay [9] and 10.6 µM (active) in [10]. Besides, the outcome in [8] and in assay [11] was inactive. Further, in assay [3], the activation was 26% (inactive).

Regarding `CCCCCC/C(C=O)=C\c1ccccc1`, the Potency entry in assay [7], in assay [1], in [9] and in [10] was “inactive” in each case. Also, the activation in assay [3] is -2.77% (inactive). The max response in assay [12] is 24.4%; in assay [15], 3.46%; in assay [5], 10.6%; in assay [6], 9.05% (inactive); in assay [18], -2.08% (inactive). Moreover, the outcome in assay [13], in assay [14], in [16], in assay [11] and in assay [19] was inactive. For the same compound, the activity change % (negative = inhibition) in assay [17] was 8.8% (inactive).

On to `CO[C@H]1/C=C/O[C@@]2(C)Oc3c(C)c(O)c4c(O)c(c5c(c4c3C2=O)NC2(CCN(CC(C)C)CC2)N=5)=NC(=O)/C(C)=C\C=C\[C@H](C)[C@H](O)[C@@H](C)[C@@H](O)[C@@H](C)[C@H](OC(C)=O)[C@@H]1C`, for which the Potency result in assay [7], in assay [2], in assay [9], in assay [4] and in [10] was “inactive” each time. Besides, in assay [8], the compound was called inactive. Further, the activation in assay [3] was -2.4% (inactive); in assay [20], -4.17% (inactive). Also, the activity change % (negative = inhibition) in [17] is 5.09% (inactive). Further, the max response in [18] is 7.05% (inactive).

For `O=C(OCC(COC(=O)c1ccccc1)(COC(=O)c1ccccc1)COC(=O)c1ccccc1)c1ccccc1`, the Potency result in assay [1] is “inactive”. In addition, the compound was classed as inactive in assay [11] and in [19].

For the compound `Cc1ccc(S(=O)(=O)Oc2ccc(N=Nc3ccc(-c4ccc(N=Nc5c(O)ccc6cc(S(=O)(=O)O)cc(S(=O)(=O)O)c56)c(C)c4)cc3C)cc2)cc1`, the Potency result in assay [9] and in assay [4] was “inactive” each time. The max response is -16.1% in [15], -21.4% in assay [5], 14.7% (inactive) in assay [6] and -4.06% (inactive) in assay [18]. Moreover, the call in assay [16] and in assay [19] was inactive. Also, the activity change % (negative = inhibition) in assay [17] is 6.13% (inactive). Further, the activation in assay [20] was 1.02% (inactive).

In the case of `Cc1cc(Nc2ccc(O)cc2)ccc1N`, the Potency in assay [1] was 39.8 µM (active). Besides, the Potency entry in assay [9] is “inactive”. The max response is -10.3% in [15], -15.7% in assay [5], 21.4% (inactive) in [6] and -2.27% (inactive) in [18]. Moreover, the compound was called inactive in assay [16] and in [19]. The activity change % (negative = inhibition) in assay [17] is -8.81% (inactive).

On to `CN(C)c1ccc(C2(c3ccc(N(C)C)cc3)OC(=O)c3cc(N(C)C)ccc32)cc1`, for which the Potency result in assay [2] is “inactive”. Moreover, the max response in assay [12] was -30.7%; in [5], -30.3%; in assay [6], 32.7% (inactive); in assay [18], -2.55% (inactive). Also, the compound was classed as inactive in assay [13], in assay [14] and in [19]. In assay [17], the activity change % (negative = inhibition) is 12.5% (inactive). Further, the Potency in assay [20] is 50.1 µM (active).
